Beta apoptosis: beta cell apoptosis inhibition. protection from apoptosis, % (no concentration beside the values). AID 435005. hit rate 0.8% among 300,000. INS-1E cytokine-induced death, ATP luminescence, 48 h; percent of positive-control rescue, neutral wells zero;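 active = Every replicate reaches about 75%, or at least half do and their mean reaches it too, limit read from the data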;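 note: 0% = cytokine-treated negative control wells and 100% = positive control rescue; higher means more ATP so stronger rescue from cytokine killing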
A1 inh: inhibitors of the anti-apoptotic protein A1, read as caspase activation | MEF A1-2A-BIM cells, Caspase-Glo 3/7 luminescence, 3 h; percent of clofoctol response, vehicle zero | caspase activation, % (test concentration not listed) | hit rate 0.066% among 330,000 | AID 2462;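 active = over half of replicate activation scores above 10%, or exactly half above 10 with the replicate mean above 10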
Jurkat NFkB inh: lowers PMA/ionomycin-induced NF-kB signal in Jurkat cells | PMA/ionomycin-induced NF-kB luciferase reporter, luminescence | inhibition, % at 4 µM | hit rate 0.53% among 330,000 | AID 435003; in the data active = inhibition above about 50%
697 NFkB inh: inhibitors of the PMA/ionomycin-induced NF-kB reporter in 697 B cells; 697 B-cell NF-kB luciferase reporter, 16 h; inhibition, % at 4 µM; hit rate 0.33% among 330,000; AID 435022; in the data active = inhibition above about 35%
NTR1 ag: activates human neurotensin receptor 1; AID 493036; activation, % at 20 µM; NTR1-U2OS beta-arrestin-GFP spot imaging, agonist mode; P30989; hit rate 0.17% among 330,000;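 active = activation at or above 40% of the spot to cytoplasm intensity ratio, with at least 20 cells analyzed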;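 note: 0% = DMSO without peptide and 100% = 100 nM NTR1 peptide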
Mdm2-MdmX inh: human Mdm2/MdmX binding inhibition; inhibition, % at 8 µM; O15151+Q00987; AID 485346; hit rate 3% among 330,000; SaOS-2 split-luciferase Mdm2/MdmX complementation, luminescence;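 active = inhibition of at least 50% at 8 µM in the primary screen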
Mdm2-MdmX conf: human Mdm2/MdmX binding inhibition, confirmed | luminescent assay | shares compounds with Mdm2-MdmX inh | hit rate 55% among 10,000 | inhibition, % at 8 µM; in the data active = inhibition above about 40%
Full FLuc ctr: counter-screen for Mdm2/MdmX inhibitors: full-length luciferase | SaOS-2 full-length luciferase counterscreen, luminescence | shares compounds with Mdm2-MdmX inh | hit rate 77% among 6,200 | inhibition, % at 8 µM;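 active = mean inhibition at 8 µM reaching about 37%, which flags the compound as non-specific, limit read from the data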;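 note: p53-null SaOS-2 cells with luciferase driven by a doxycycline-inducible promoter; compound on cells about two nights before reading with doxycycline added after day one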
Numbers without * were called inactive. Rows were chosen to be rich in hits. Some 3.8% of all compounds tested hit in one or more screens of this group.

CCn1cc(/C=C2\SC(=O)N(CC(=O)Nc3ccc4c(c3)OCO4)C2=O)c2ccccc21 was read as Beta apoptosis -6, A1 inh 0, Jurkat NFkB inh 14, 697 NFkB inh 17, NTR1 ag 0, Mdm2-MdmX inh 68*, Mdm2-MdmX conf 47* and Full FLuc ctr 91*.
Screening CCN(C[C@H]1N[C@@](CC)(C(=O)OC)[C@H]2C(=O)N(Cc3ccccc3)C(=O)[C@@H]12)C(=O)Nc1ccc(Cl)cc1 returned Jurkat NFkB inh -3, 697 NFkB inh -8, NTR1 ag 4, Mdm2-MdmX inh 60*, Mdm2-MdmX conf 62* and Full FLuc ctr 58*.
For CCn1c(=O)cc(OCC(=O)NCCCN2CCC(C)CC2)c2ccccc21 the results were A1 inh 1, Jurkat NFkB inh -7, 697 NFkB inh 32, NTR1 ag 0 and Mdm2-MdmX inh 40.
For CCOc1ccc(Nc2nnc(SCc3nc4ccccc4c(=O)[nH]3)s2)cc1 the results were Beta apoptosis 16, A1 inh 0, Jurkat NFkB inh -7, 697 NFkB inh -14, NTR1 ag 3, Mdm2-MdmX inh 63* and Mdm2-MdmX conf 23.
Screening O=[N+]([O-])c1ccc(Oc2cccc(F)c2)c2ccncc12 returned Beta apoptosis -6, A1 inh 0, Jurkat NFkB inh -3, 697 NFkB inh 14, NTR1 ag 2, Mdm2-MdmX inh 58* and Mdm2-MdmX conf 26.
For COc1cccc(CCN2CCC(CNS(=O)(=O)c3cc(-c4cc(C)no4)ccc3C)CC2)c1 the results were Beta apoptosis 8, A1 inh 1, Jurkat NFkB inh 49, 697 NFkB inh -14, NTR1 ag 4, Mdm2-MdmX inh 55*, Mdm2-MdmX conf 50* and Full FLuc ctr 67*.
`COc1ccccc1NC(=S)NCCc1c[nH]c2ccccc12` gave Beta apoptosis -1, A1 inh 2, Jurkat NFkB inh -4, 697 NFkB inh -11, NTR1 ag 4 and Mdm2-MdmX inh 21.
Screening O=C(c1ccc(Cl)cc1Cl)N1CCc2ccccc21 returned Beta apoptosis 0, A1 inh 0, Jurkat NFkB inh 8, 697 NFkB inh -1, NTR1 ag 1 and Mdm2-MdmX inh 20.
O=C(CN(Cc1ccccc1Cl)C(=O)c1csnn1)NCc1ccc2c(c1)OCO2 was read as Beta apoptosis 0, A1 inh 0, Jurkat NFkB inh 4, 697 NFkB inh 4, NTR1 ag 2 and Mdm2-MdmX inh -13.
Cc1cc(C)cc(C(=O)OCC(=O)NCc2cccs2)c1 was read as Beta apoptosis 2, A1 inh 2, Jurkat NFkB inh -3, 697 NFkB inh -16, NTR1 ag -1 and Mdm2-MdmX inh 23.
O=C(Nc1ccncc1)c1ccc2ccccc2c1 was read as Beta apoptosis -4, A1 inh -4, Jurkat NFkB inh -38, 697 NFkB inh 2, NTR1 ag 1 and Mdm2-MdmX inh -4.
For COc1cccc(CN(Cc2ccccc2F)S(=O)(=O)c2ccc(S(=O)(=O)NCc3ccccc3)cc2)c1 the results were Beta apoptosis 0, A1 inh 0, Jurkat NFkB inh 9, 697 NFkB inh -7, NTR1 ag 6, Mdm2-MdmX inh 52* and Mdm2-MdmX conf 34.
COc1ccc(Cc2nnc(NC(=O)c3cccc(C)c3)s2)cc1 was read as Beta apoptosis -2, A1 inh 1, Jurkat NFkB inh -1, 697 NFkB inh 3, NTR1 ag -2 and Mdm2-MdmX inh -18.
`O=[N+]([O-])c1cc(S(=O)(=O)C(F)(F)F)ccc1Sc1nc2ccccc2[nH]1` gave Beta apoptosis -10, A1 inh 0, Jurkat NFkB inh -34, 697 NFkB inh -33, NTR1 ag 10, Mdm2-MdmX inh 57* and Mdm2-MdmX conf 12.
COCCSc1nnc(NC(=O)CCS(=O)(=O)c2ccccc2)s1 was read as Beta apoptosis -11, A1 inh 0, Jurkat NFkB inh -6, 697 NFkB inh 6, NTR1 ag -2 and Mdm2-MdmX inh 31.
CN(C)C=Nc1ncc2c([nH]c3ccccc32)c1C#N was read as Beta apoptosis -13, A1 inh -1, Jurkat NFkB inh -15, 697 NFkB inh -22, NTR1 ag 7, Mdm2-MdmX inh 72*, Mdm2-MdmX conf 82* and Full FLuc ctr 23.
`COc1ccc(CN2CCc3c([nH]c4ccccc34)C2)cc1Br` gave Beta apoptosis -8, A1 inh 0, Jurkat NFkB inh -5, 697 NFkB inh -16, NTR1 ag 11, Mdm2-MdmX inh 69* and Mdm2-MdmX conf 25.
For Cc1cc(C(=O)CSc2nnnn2-c2ccccc2)c(C)n1CCc1ccccc1 the results were Beta apoptosis -10, A1 inh 0, Jurkat NFkB inh 15, 697 NFkB inh -6, NTR1 ag 3 and Mdm2-MdmX inh 26.
For CCNC(=O)/C(C#N)=C/c1c(N2CCCCCC2)nc2c(C)cccn2c1=O the results were Beta apoptosis 5, A1 inh 1, Jurkat NFkB inh -13, 697 NFkB inh -6, NTR1 ag 1 and Mdm2-MdmX inh 22.
Cc1cccc2cc(C#N)c(N3CCN(C)CC3)nc12 was read as Beta apoptosis 3, A1 inh 0, Jurkat NFkB inh -7, 697 NFkB inh 4, NTR1 ag 0, Mdm2-MdmX inh 54* and Mdm2-MdmX conf 7.
CCCCn1c(N)c(N(CC(C)C)C(=O)CSCC(=O)Nc2ccc(C)cc2)c(=O)[nH]c1=O was read as Beta apoptosis -2, A1 inh 0, Jurkat NFkB inh 4, 697 NFkB inh 2, NTR1 ag 1 and Mdm2-MdmX inh -17.
For COC(=O)c1ccc(NC(=O)c2ccc3c(c2)NC(=O)C2CCCN32)cc1 (centres undefined) the results were Beta apoptosis 0, A1 inh 0, Jurkat NFkB inh -7, 697 NFkB inh 14, NTR1 ag 0 and Mdm2-MdmX inh 14.
Screening O=C(NCC1CCCN1S(=O)(=O)c1cccs1)c1c(F)cccc1F (centres undefined) returned Beta apoptosis 1, A1 inh 0, Jurkat NFkB inh -4, 697 NFkB inh -9, NTR1 ag -2 and Mdm2-MdmX inh 7.

Screening results from PubChem BioAssay.
